VACV Venus inh: qHTS for Stage-Specific Inhibitors of Vaccinia Orthopoxvirus: Venus Reporter Primary qHTS | Potency, µM (highest dose often 36.5 µM), without a hit: at the highest dose activity change, negative = inhibition, hits mostly inhibitors | 330,000 compounds, 0.46% hits | Vaccinia virus Venus reporter expression, fluorescence; calls by dose curve; tested in A549 cells; also: nearly all actives have a fitted effect of over 30% in size
Giardia FBPA inh: qHTS Assay for Inhibitors of Fructose-1,6-bisphosphate Aldolase from Giardia Lamblia | A8B2U2 | purified Giardia FBPA | Potency, µM (titrated, usually from 59.6 µM), without a hit: top-dose activity, negative = inhibition, most hits filed as inhibitors | 290,000 compounds, 0.71% hits; active = well fitted inhibition curve with a large enough effect; inconclusive = small, poorly fitted or top-dose-only effect, or effect the other way; also: nearly all actives have a fitted effect of over 55% in size
Target sequence (A8B2U2 whole entry, looked up): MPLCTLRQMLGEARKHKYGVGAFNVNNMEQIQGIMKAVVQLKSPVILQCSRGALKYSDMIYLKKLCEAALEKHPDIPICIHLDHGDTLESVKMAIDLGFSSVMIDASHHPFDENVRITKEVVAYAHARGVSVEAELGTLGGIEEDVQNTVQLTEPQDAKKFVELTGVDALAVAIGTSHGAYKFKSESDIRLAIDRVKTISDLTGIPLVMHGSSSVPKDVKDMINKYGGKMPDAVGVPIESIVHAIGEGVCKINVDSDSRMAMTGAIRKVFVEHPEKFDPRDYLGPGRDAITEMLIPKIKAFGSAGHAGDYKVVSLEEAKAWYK
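40 nM FBPA preincubated 10 min at RT with compound (up to 57.5 uM final), then substrate plus GAPDH/TPI/NAD/arsenate coupling and diaphorase/resazurin added. Fluorescence read after 20 min at RT, 525/598 nm.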
VACV mCherry inh: qHTS for Stage-Specific Inhibitors of Vaccinia Orthopoxvirus: mCherry Reporter Primary qHTS | 310,000 compounds, 0.63% hits | Potency, µM (titrated, usually from 36.5 µM), without a hit: top-dose activity change, negative = inhibition, usual class: inhibitors | Vaccinia virus mCherry reporter infection, fluorescence; calls by dose curve; tested in A549 cells; also: nearly all actives have a fitted effect of over 35% in size
FMDV antiviral: High Throughput Screening for Foot and Mouth Disease Virus Antivirals; Potency, µM (doses to about 57.9 µM), without a hit: top-dose activity change, negative = inhibition, actives largely listed as inhibitors; FMDV antiviral cell-based qHTS; 410,000 compounds, 1.2% hits; calls by dose curve; tested in HEK293T cells; also: read-out not given here; nearly all actives have a fitted effect of over 45% in size
An asterisk follows results filed as active; i = inactive; ? = inconclusive; . = not tested or not shown; [ ] = another dose, or the depositor's remark. Rows were chosen to be rich in hits. Some 2.2% of all compounds tested hit in one or more screens of this group. % is scaled to controls: 0 for no effect and ±100 for the full control effect; potency is read from the fitted curve at half-maximal effect.

SMILES	VACV Venus inh	Giardia FBPA inh	VACV mCherry inh	FMDV antiviral
CC1CCCCN1C(=O)CSc1nnc2c(n1)[nH]c1ccccc12 (stereo not drawn)	-9%	.	-15%	0%
COc1ccc(S[C@@H]2C[C@@H](C(=O)Nc3ccc4nccnc4c3)N(C3Cc4ccccc4C3)C2)cc1	-1%	.	-12%	10%
O=C(c1ccco1)N(CCC(c1ccccc1)c1ccco1)Cc1ccc(F)cc1 (stereo not drawn)	.	0%	.	?
CCOC(=O)N1CCN(C(=O)c2ccc(-c3ccccc3OC)nc2N2CCC(N3CCCC(CO)C3)CC2)CC1 (stereo not drawn)	-5%	.	-9%	-1%
CCOC(=O)c1sc(N2C(=O)c3oc4ccc(F)cc4c(=O)c3C2c2ccc(C)cc2)nc1C (stereo not drawn)	20%	.	17%	.
O=[N+]([O-])c1c(Nc2ccccn2)cc(Cl)c2nonc12	-31%	0.45µM*	-25%	13µM*
Oc1ccc(C[C@H]2CNC(=S)N2CC2CCCN2C[C@H](Cc2ccc(O)cc2)N2C[C@H](Cc3ccc(O)cc3)N(CC3CCCCC3)C2=S)cc1 (stereo partly drawn)	10µM*	.	?	?
c1ccc2c(c1)OCC(c1csc3ncnc(N4CCCCC4)c13)O2 (stereo not drawn)	3%	13%	-9%	32µM*
COc1cc(CC(=O)Nc2cccc(S(=O)(=O)N(C)c3ccccc3)c2)cc(OC)c1OC	.	.	.	22µM*
O=C(NC1CCCC1)c1cccnc1N1CCCCCC1	-6%	3%	-16%	.
COc1cccc([C@@H]2Oc3ccc(OC)cc3C(=O)[C@H]2OC(=O)Nc2ccc(C)c(Br)c2)c1	.	-4%	.	.
N#CCSc1nc(Nc2ccc3c(c2)OCO3)c2ccccc2n1	.	1%	.	22µM*
Cc1ncc2c(c1CNC(=O)c1cncs1)CCN(C(=O)c1ccc(C(C)(C)C)cc1)C2	?	.	i	3%
O=C1CCc2cc(S(=O)(=O)NCCC(=O)N3CCN(c4cccc(Cl)c4)CC3)ccc2N1	.	0%	.	16µM*
CCc1ccc(S(=O)(=O)/N=C2\C=C(Nc3ccc(C(=O)O)cc3)C(=O)c3ccccc32)cc1	-6%	0.45µM*	?	?
CN1N=C(C(=O)N2CCOc3ccc(CN4CCCC(C(=O)c5cccnc5)C4)cc3C2)CCC1=O (stereo not drawn)	-7%	.	-12%	1%
CCC(=O)NC(c1ccco1)c1cc(Cl)c2cccnc2c1OC (stereo not drawn)	.	.	.	0%
CC(=O)Nc1ccc(C2C(=O)c3ccccc3C2=O)cc1	-4%	-2%	-8%	20µM*
CCN(CC)S(=O)(=O)c1cccc(C(=O)N/N=C/c2ccc(O)c(O)c2O)c1	-7%	4.5µM*	i	?
C=C1C(=O)O[C@H]2C[C@H]1[C@@H](OC(C)=O)C/C(C)=C/CC/C(C)=C\CC[C@]2(C)O	10µM*	.	10µM*	7.1µM*
CCOC(=O)c1sc(NC(=O)c2cc(-c3ccc(C)cc3)nc3ccccc23)c(C#N)c1C	-12%	8%	-16%	?
COc1c(N2CCN(C(=S)NCc3ccccc3)C(C)C2)c(F)cc2c(=O)c(C(=O)O)cn(C3CC3)c12 (stereo not drawn)	13µM*	5%	.	-23%
CC(=O)c1c(C)[nH]c(C(=O)OCC(=O)NCCc2ccc(Cl)cc2)c1C	-15%	6%	.	-3%
Cc1ccc(C(=O)O/N=C(\N)c2ccccn2)c(Cl)c1	.	9%	.	10µM*
Cc1cc(C(=O)CCl)c(C)n1Cc1ccco1	1%	-3%	-10%	28µM*
SMILES	VACV Venus inh	Giardia FBPA inh	VACV mCherry inh	FMDV antiviral
Cc1csc(NC(=O)CSc2nnc(-c3ccc(S(=O)(=O)N4CCCC4)cc3)o2)n1	4.5µM*	0%	3.2µM*	-18%
COc1ccc2c(C(=O)CCl)c[nH]c2c1	.	-13%	.	35µM*
CC(=O)c1c(C)oc2ccc(N(C(C)=O)S(=O)(=O)c3ccc(Cl)c([N+](=O)[O-])c3)cc12	-6%	1%	.	35µM*
CC[n+]1c(/C=C/c2ccc(N(C)C)cc2)ccc2ccccc21	392%	-5%	301%	6.3µM*
Cn1c2ccccc2c2cc(C(=O)N3CCOc4ccc(C(C)(O)CCn5cccn5)cc4C3)ccc21 (stereo not drawn)	-13%	.	-13%	-10%
CCOC(=O)c1cnc2c(OC)cccc2c1N1CCN(c2ccccc2OC)CC1	-22%	-12%	?	?
COc1ccc(-n2c(SCC(=O)Nc3ncc(Cl)cc3Cl)nc3ccccc32)cc1	.	-13%	.	.
CC(C)c1ccc(NC(=O)c2cnc3sc(N4CCOCC4)nn3c2=O)cc1	?	.	i	?
COc1cccc2c(=O)c3cccc(N)c3[nH]c12	-6%	1.8µM*	-8%	0%
O=c1cc(-c2ccccc2Cl)oc2c([N+](=O)[O-])ccc(O)c12	.	-1%[89.2 µM]	.	.
Cc1ccccc1Nc1ccc([N+](=O)[O-])cn1	-12%	8%	i	15%

Assay outcomes as filed in PubChem BioAssay.
